According to PubChem BioAssay (EPA / NIEHS):
Results filed as inconclusive are left out. A structure can be active in one record and inactive in another. The source made the active and inactive calls. Rule for the calls, unless noted: active = hit-call score of the fitted dose curve at least 0.9, where 1 is the maximum; inactive = score below 0.9.

Key:
[1] = ATG_PBREM_CIS: Attagene CIS-FACTORIAL HepG2 Assay for human Phenobarbital-responsive Enhancer Module (PBREM) (AID 2282955); conditions: HepG2 PBREM cis-reporter, Attagene multiplexed transcription; actives raise or lower the signal
Procedure, shortened: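 Reporter mRNA read by RT-PCR, 6-FAM primer extension, HpaI digestion and capillary electrophoresis. Transfected HepG2 cells, 24 h compound exposure. Gain or loss of signal fitted bidirectionally relative to DMSO baseline.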

[2] = target: Paired box protein Pax-6 (Homo sapiens) (UniProt P26367); experiment: ATG_Pax6_CIS: Attagene CIS-FACTORIAL HepG2 Assay for human Paired Box 6 (PAX6) (AID 2282956); conditions: HepG2 CIS-FACTORIAL PAX6 reporter transcription, RNA readout; actives raise or lower the signal
Procedure, shortened: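 DMSO-referenced bidirectional fits of reporter mRNA fluorescence; HepG2 with transient cis-promoter MRTUs, 24 h post-dose, RT-PCR plus capillary electrophoresis detection.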

[3] = ATG_PXRE_CIS: Attagene CIS-FACTORIAL HepG2 Assay for human Pregnane X Receptor Element (PXRE) (AID 2282957); conditions: HepG2 Attagene CIS-FACTORIAL PXRE reporter, mRNA; actives raise or lower the signal
Procedure, shortened: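 Fluorescent capillary electrophoresis of amplified reporter cDNA gave the signal, collected 24 h after dosing HepG2 cells that held transfected cis-element reporter constructs.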

[4] = ATG_PPRE_CIS: Attagene CIS-FACTORIAL HepG2 Assay for human Peroxisome Proliferator-activated Response Element (PPRE) (AID 2282958); conditions: HepG2 PPRE cis-element reporter, Attagene transcription factor profiling; actives raise or lower the signal
Procedure, shortened: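 Read-out: fluorescent reporter mRNA fragments resolved by capillary electrophoresis after RT-PCR. HepG2 cells carried transiently transfected PPRE-driven cis reporter constructs and were dosed for 24 h; gain or loss of signal fitted relative to DMSO.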

[5] = ATG_RORE_CIS: Attagene CIS-FACTORIAL HepG2 Assay for human RAR-related Orphan Receptor Element (RORE) (AID 2282959); conditions: HepG2 Attagene cis-factorial RORE reporter, mRNA; actives raise or lower the signal
Procedure, shortened: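 Readout: fluorescent reporter mRNA by RT-PCR plus capillary electrophoresis, 24 h after dosing transfected HepG2 cells. Endogenous transcription factor activity on a cis promoter element is measured. Gain or loss of signal fitted against DMSO.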

[6] = ATG_Sox_CIS: Attagene CIS-FACTORIAL HepG2 Assay for human SRY-box transcription factor (SOX) (AID 2282960); conditions: HepG2 Attagene cis-factorial SOX reporter, mRNA; actives raise or lower the signal
Procedure, shortened: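 Read-out: fluorescent RT-PCR products of SOX1-linked reporter transcripts resolved by capillary electrophoresis, fitted bidirectionally against DMSO. Transiently transfected HepG2 cells, 24 h after chemical exposure, endogenous transcription factor activity.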

[7] = target: Transcription factor Sp1 (Homo sapiens) (UniProt P08047); experiment: ATG_Sp1_CIS: Attagene CIS-FACTORIAL HepG2 Assay for human Specificity Protein 1 (Sp1) (AID 2282961); conditions: HepG2 Sp1 cis-reporter transcription, actives raise or lower the signal
Procedure, shortened: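 Read-out: fluorescence of 6-FAM-labeled, HpaI-digested RT-PCR products separated by capillary electrophoresis. HepG2 cells carried transfected cis-element reporter units and were exposed to chemicals for 24 h; gain or loss of signal fitted relative to DMSO.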

[8] = ATG_SREBP_CIS: Attagene CIS-FACTORIAL HepG2 Assay for human Sterol Regulatory Element Binding (SREBP) (AID 2282962); conditions: HepG2 Attagene cis-factorial SREBP reporter, mRNA; actives raise or lower the signal
Procedure, shortened: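 In this cis-format assay, HepG2 liver cells express reporters controlled by promoter elements responsive to native transcription factors. Exposure lasts 24 h; reporter mRNA fluorescence from capillary electrophoresis gives the signal, fitted bidirectionally against DMSO.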

[9] = target: Signal transducer and activator of transcription 3 (Homo sapiens) (UniProt P40763); experiment: ATG_STAT3_CIS: Attagene CIS-FACTORIAL HepG2 Assay for human Signal Transducer and Activator of Transcription 3 (STAT3) (AID 2282963); conditions: HepG2, Attagene cis-factorial STAT3 reporter transcription; actives raise or lower the signal
Procedure, shortened: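 Cis-factorial format: endogenous transcription factors in HepG2 drive transfected reporter units. After 24 h treatment, reporter RNA was reverse-transcribed, amplified, FAM-labelled and HpaI-digested before CE analysis; activity scored in both directions against DMSO.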

[10] = ATG_TA_CIS: Attagene CIS-FACTORIAL HepG2 Assay for human TA Basal Promoter (AID 2282964); conditions: HepG2 Attagene CIS-factorial TA basal promoter reporter; actives raise or lower the signal
Procedure, shortened: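 Background-control readout: TA basal promoter reporter mRNA, fitted in both directions relative to DMSO. Measured by RT-PCR and capillary electrophoresis 24 hours after treating HepG2 human liver cells transiently carrying multiplexed cis-regulated reporter constructs.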

[11] = ATG_TCF_b_cat_CIS: Attagene CIS-FACTORIAL HepG2 Assay for human T-Cell-Factor with beta-catenin (TCF/b-cat) (AID 2282965); conditions: HepG2 TCF/beta-catenin cis-reporter transcription, actives raise or lower the signal
Procedure, shortened: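 Measured: reporter mRNA in HepG2 transiently transfected with cis-promoter reporter units, 24 h after chemical addition. Fitting was bidirectional, DMSO as negative control.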

[12] = ATG_TAL_CIS: Attagene CIS-FACTORIAL HepG2 Assay for human TAL Basal Promoter (AID 2282966); conditions: HepG2 Attagene cis-factorial TAL promoter reporter; actives raise or lower the signal;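 note: background control endpoint measuring basal TAL promoter reporter mRNA not a specific factor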
Procedure, shortened: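 Transiently transfected HepG2 (cis-regulated reporter units), 24 h treatment, mRNA read by fluorescent CE after RT-PCR; bidirectional fit, DMSO baseline.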

[13] = ATG_TGFb_CIS: Attagene CIS-FACTORIAL HepG2 Assay for human Transforming Growth Factor (TGF) (AID 2282967); conditions: HepG2 Attagene CIS TGFb reporter, mRNA transcription; actives raise or lower the signal
Procedure, shortened: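 Endogenous TGFB1-linked transcription factor activity read as reporter mRNA via RT-PCR and capillary electrophoresis, 24 h after dosing transiently transfected HepG2 cells. Gain or loss of signal fitted relative to DMSO.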

[14] = ATG_VDRE_CIS: Attagene CIS-FACTORIAL HepG2 Assay for human Vitamin D Receptor Element (VDRE) (AID 2282968); conditions: HepG2 VDRE cis-reporter transcription, actives raise or lower the signal
Procedure, shortened: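 Measures endogenous factor activity through cis-element-driven reporter transcripts in transiently transfected HepG2. Cells are treated 24 h; reporter mRNA is quantified by RT-PCR and capillary electrophoresis; fitting is bidirectional.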

[15] = target: Nuclear receptor subfamily 1 group I member 3 (Homo sapiens) (UniProt Q14994); experiment: ATG_CAR_TRANS: Attagene TRANS-FACTORIAL HepG2 Assay for human Constitutive Androstane Receptor (CAR) (AID 2282969; active = hit-call score of the fitted dose curve at least 0.9, where 1 is the maximum;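 note: activators raise reporter mRNA above DMSO so AC50 marks induction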); conditions: HepG2 Attagene TRANS-FACTORIAL CAR reporter
Procedure, shortened: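 Signal is reporter mRNA induction relative to DMSO, measured 24 h after dosing by RT-PCR with fluorescent primer extension and capillary electrophoresis. Human HepG2 liver cells carried transiently transfected chimeric NR-Gal4/GAL4-UAS reporter constructs.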

[16] = target: Estrogen receptor (Homo sapiens) (UniProt P03372); experiment: ATG_ERa_TRANS: Attagene TRANS-FACTORIAL HepG2 Assay for human Estrogen Receptor alpha (ERa) (AID 2282970; active = hit-call score of the fitted dose curve at least 0.9, where 1 is the maximum); conditions: HepG2 Attagene TRANS ERa GAL4 reporter, mRNA
Procedure, shortened: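 One of 30 multiplexed endpoints from a HepG2 TRANS system, this one reports ERa-Gal4-driven reporter mRNA. Transcripts were quantified 24 hours post-dosing by fluorescent RT-PCR and capillary electrophoresis, with activity scored as induction over DMSO.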

[17] = target: X-box-binding protein 1 (Homo sapiens) (UniProt P17861); experiment: ATG_Xbp1_CIS: Attagene CIS-FACTORIAL HepG2 Assay for human X-box Binding Protein 1 (XBP1) (AID 2282972); conditions: HepG2 XBP1 cis-element reporter, Attagene multiplex; actives raise or lower the signal
Procedure, shortened: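 Changes in reporter transcript abundance, read by RT-PCR and capillary electrophoresis, reflect endogenous transcription factor activity. Transfected HepG2 cells received compound for 24 hours; DMSO defined baseline for bidirectional analysis.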

[18] = ATG_M_19_TRANS: Attagene TRANS-FACTORIAL HepG2 Assay for M19 Transcription Factor (Internal Marker) (AID 2282974; active = hit-call score of the fitted dose curve at least 0.9, where 1 is the maximum); conditions: HepG2 Attagene TRANS-FACTORIAL M19 internal marker reporter
Procedure, shortened: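 24 h chemical exposure of transiently transfected HepG2 (MRTU library). RNA → oligo(dT) RT → PCR → 6-FAM labelling → HpaI cut → CE fluorescence. Positive-direction fit vs DMSO baseline; background internal-marker readout.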

[19] = target: Steroid hormone receptor ERR1 (Homo sapiens) (UniProt P11474); experiment: ATG_ERRa_TRANS: Attagene TRANS-FACTORIAL HepG2 Assay for human Estrogen-Related Receptor alpha (ERRa) (AID 2282971; active = hit-call score of the fitted dose curve at least 0.9, where 1 is the maximum); conditions: HepG2 Attagene TRANS reporter, ERRa transactivation
Procedure, shortened: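 HepG2 cells transiently transfected with multiplexed GAL4-UAS reporter units reading chimeric ERRa-Gal4 activity; 24 h compound exposure. Reporter mRNA measured by RT-PCR, 6-FAM labelling, HpaI digest and capillary electrophoresis; gain of signal fitted versus DMSO baseline.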

[20] = target: Androgen receptor (Homo sapiens) (UniProt P10275); experiment: ATG_AR_TRANS: Attagene TRANS-FACTORIAL HepG2 Assay for human Androgen Receptor (AR) (AID 2282973; active = hit-call score of the fitted dose curve at least 0.9, where 1 is the maximum); conditions: HepG2 Attagene TRANS-FACTORIAL AR reporter transcription
Procedure, shortened: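 HepG2 cells transiently transfected with multiplexed GAL4-UAS reporter units and chimeric NR-Gal4 fusion; 24 h compound exposure. Reporter mRNA measured by RT-PCR, 6-FAM labelling, HpaI digestion and capillary electrophoresis; gain-of-signal fitted relative to DMSO baseline.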

Measured: AC50

Sequence of Paired box protein Pax-6 (Homo sapiens) (P26367 whole entry, looked up): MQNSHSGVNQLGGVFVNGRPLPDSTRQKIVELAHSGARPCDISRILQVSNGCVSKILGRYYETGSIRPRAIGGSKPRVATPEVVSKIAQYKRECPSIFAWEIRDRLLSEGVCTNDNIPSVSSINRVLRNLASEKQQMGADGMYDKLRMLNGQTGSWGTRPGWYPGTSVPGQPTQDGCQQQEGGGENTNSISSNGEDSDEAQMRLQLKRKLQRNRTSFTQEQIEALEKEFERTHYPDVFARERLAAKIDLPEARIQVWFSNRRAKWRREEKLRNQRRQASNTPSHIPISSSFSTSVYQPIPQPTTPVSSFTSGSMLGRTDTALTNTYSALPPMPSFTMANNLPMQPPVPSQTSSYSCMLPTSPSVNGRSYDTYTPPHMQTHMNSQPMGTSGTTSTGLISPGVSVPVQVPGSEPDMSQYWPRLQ
Sequence of Transcription factor Sp1 (Homo sapiens) (P08047 whole entry, looked up): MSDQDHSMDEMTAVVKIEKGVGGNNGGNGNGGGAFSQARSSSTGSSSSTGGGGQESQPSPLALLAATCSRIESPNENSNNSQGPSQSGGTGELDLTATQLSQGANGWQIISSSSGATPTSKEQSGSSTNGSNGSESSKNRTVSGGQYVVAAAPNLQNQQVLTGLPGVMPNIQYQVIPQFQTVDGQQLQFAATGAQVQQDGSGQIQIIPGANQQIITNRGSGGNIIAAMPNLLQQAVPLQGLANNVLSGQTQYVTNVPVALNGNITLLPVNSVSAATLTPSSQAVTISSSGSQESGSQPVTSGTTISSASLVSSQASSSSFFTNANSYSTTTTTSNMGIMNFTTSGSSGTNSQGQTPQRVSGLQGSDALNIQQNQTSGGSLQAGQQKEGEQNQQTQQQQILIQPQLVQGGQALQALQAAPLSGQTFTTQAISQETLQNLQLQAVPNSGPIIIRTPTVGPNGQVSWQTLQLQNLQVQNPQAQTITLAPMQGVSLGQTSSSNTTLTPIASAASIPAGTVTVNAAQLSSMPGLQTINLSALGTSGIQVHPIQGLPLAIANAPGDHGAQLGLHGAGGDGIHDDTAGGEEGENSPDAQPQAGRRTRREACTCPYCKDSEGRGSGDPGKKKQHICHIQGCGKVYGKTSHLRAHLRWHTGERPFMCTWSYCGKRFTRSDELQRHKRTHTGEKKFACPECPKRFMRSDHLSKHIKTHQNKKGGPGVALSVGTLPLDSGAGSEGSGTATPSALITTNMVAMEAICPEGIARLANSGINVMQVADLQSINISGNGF
Sequence of Estrogen receptor (Homo sapiens) (P03372 whole entry, looked up, the tested form may be a part): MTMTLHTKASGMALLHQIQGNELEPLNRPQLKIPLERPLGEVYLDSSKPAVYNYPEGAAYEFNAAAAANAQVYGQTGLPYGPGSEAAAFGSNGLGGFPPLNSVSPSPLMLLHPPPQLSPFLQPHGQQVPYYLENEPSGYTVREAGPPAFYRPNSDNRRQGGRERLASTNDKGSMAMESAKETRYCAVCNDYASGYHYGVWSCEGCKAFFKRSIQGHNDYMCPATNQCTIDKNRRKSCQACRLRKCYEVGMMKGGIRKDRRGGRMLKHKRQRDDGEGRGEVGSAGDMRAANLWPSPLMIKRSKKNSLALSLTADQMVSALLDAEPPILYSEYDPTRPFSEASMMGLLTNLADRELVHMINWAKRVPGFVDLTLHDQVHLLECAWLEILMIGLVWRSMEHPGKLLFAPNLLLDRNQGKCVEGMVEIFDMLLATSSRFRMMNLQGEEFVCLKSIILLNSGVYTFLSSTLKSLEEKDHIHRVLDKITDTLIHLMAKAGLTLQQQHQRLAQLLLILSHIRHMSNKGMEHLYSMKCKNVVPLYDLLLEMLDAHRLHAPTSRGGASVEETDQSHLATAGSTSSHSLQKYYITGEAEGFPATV
Sequence of X-box-binding protein 1 (Homo sapiens) (P17861 whole entry, looked up): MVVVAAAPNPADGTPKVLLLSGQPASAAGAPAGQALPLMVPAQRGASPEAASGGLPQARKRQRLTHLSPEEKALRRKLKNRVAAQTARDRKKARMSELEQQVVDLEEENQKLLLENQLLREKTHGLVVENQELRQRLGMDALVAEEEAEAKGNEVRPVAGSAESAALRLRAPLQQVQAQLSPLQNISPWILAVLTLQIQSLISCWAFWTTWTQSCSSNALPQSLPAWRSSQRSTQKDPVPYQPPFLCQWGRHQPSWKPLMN
Sequence of Nuclear receptor subfamily 1 group I member 3 (Homo sapiens) (Q14994 whole entry, looked up, the tested form may be a part): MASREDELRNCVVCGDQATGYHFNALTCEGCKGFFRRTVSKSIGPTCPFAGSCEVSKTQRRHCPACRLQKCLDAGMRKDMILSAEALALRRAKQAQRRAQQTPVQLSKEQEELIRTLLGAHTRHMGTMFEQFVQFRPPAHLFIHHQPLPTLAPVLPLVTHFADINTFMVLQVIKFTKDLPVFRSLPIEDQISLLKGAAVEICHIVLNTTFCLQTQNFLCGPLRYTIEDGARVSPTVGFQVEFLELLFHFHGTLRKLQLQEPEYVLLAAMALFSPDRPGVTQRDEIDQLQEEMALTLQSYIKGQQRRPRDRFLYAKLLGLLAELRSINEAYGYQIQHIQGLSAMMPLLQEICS
Sequence of Signal transducer and activator of transcription 3 (Homo sapiens) (P40763 whole entry, looked up): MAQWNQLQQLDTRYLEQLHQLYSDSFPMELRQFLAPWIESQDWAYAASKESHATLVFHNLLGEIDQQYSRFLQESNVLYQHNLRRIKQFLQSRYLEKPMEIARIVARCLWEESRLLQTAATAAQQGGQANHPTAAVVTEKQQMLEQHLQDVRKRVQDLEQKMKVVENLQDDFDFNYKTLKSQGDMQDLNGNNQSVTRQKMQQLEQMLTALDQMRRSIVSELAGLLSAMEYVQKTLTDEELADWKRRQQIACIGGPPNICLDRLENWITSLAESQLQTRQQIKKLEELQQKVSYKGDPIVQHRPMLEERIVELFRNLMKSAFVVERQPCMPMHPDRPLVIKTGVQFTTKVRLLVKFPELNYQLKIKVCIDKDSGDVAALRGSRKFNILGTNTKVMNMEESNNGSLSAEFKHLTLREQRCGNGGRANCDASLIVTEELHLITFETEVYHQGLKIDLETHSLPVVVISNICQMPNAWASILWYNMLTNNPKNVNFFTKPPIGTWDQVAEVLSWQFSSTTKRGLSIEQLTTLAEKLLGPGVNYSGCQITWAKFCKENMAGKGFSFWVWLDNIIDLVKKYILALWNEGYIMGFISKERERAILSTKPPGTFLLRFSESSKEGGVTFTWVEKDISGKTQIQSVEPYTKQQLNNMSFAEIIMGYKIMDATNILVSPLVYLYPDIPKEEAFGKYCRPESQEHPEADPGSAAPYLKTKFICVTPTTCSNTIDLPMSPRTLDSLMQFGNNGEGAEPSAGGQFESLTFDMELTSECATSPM
Sequence of Steroid hormone receptor ERR1 (Homo sapiens) (P11474 whole entry, looked up, the tested form may be a part): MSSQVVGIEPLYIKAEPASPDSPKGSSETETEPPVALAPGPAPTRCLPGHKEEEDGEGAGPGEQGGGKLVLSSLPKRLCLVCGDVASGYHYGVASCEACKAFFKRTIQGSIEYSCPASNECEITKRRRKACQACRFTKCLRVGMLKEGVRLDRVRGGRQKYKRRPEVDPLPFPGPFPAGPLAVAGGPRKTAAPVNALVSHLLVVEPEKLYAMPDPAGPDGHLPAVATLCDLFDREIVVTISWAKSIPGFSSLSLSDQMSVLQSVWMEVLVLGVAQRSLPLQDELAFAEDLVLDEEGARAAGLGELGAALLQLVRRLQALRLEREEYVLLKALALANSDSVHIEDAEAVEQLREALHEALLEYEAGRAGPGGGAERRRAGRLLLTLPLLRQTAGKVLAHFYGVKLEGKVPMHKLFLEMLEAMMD
Sequence of Androgen receptor (Homo sapiens) (P10275 whole entry, looked up, the tested form may be a part): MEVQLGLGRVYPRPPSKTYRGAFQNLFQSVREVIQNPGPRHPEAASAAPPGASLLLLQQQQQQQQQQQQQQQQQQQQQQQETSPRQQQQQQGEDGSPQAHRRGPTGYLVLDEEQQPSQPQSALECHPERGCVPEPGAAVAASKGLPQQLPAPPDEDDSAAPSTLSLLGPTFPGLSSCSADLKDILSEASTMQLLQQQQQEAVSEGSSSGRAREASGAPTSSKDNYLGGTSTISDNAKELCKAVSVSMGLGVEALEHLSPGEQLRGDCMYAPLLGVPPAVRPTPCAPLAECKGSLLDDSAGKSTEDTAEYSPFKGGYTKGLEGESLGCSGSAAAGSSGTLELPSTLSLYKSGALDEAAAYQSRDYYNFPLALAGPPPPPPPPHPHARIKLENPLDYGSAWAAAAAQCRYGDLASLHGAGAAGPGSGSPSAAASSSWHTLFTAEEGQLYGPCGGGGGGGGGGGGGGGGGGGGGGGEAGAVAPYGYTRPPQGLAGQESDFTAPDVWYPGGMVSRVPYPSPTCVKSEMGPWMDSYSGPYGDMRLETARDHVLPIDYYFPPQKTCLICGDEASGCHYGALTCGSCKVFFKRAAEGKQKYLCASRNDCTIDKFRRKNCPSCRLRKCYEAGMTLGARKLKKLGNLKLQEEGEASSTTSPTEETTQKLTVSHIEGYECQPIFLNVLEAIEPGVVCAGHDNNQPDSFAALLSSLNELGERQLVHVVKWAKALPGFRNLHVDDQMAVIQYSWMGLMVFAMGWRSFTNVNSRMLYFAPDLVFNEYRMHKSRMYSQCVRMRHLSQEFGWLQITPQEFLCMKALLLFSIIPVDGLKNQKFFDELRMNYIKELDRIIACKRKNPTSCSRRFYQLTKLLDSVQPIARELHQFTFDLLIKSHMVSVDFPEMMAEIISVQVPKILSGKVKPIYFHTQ

Clc1ccccc1-c1nnc(-c2ccccc2Cl)nn1
active: [4] 8.03 µM
inactive: [1] | [2] | [3] | [5] | [6] | [7] | [8] | [9] | [10] | [11] | [12] | [13] | [14] | [15] | [16] | [17] | [18]

COP(=S)(OC)Oc1ccc(SC)c(C)c1
active: [1] 39.3 µM | [3] 10.8 µM | [5] 53.7 µM | [8] 24.7 µM | [14] 25.7 µM | [16] 18.8 µM
inactive: [2] | [4] | [6] | [7] | [9] | [10] | [11] | [12] | [13] | [15] | [17]

COc1nn(CSP(=S)(OC)OC)c(=O)s1
active: [1] 50 µM | [3] 15.6 µM | [14] 50 µM
inactive: [2] | [4] | [5] | [6] | [7] | [8] | [9] | [10] | [11] | [12] | [13] | [15] | [16] | [17]

CCS(=O)(=O)c1cccnc1S(=O)(=O)NC(=O)Nc1nc(OC)cc(OC)n1
inactive: [1] | [2] | [3] | [4] | [5] | [6] | [7] | [8] | [9] | [10] | [11] | [12] | [13] | [14] | [15] | [19] | [17]
active: [3] 60.5 µM

O=C(O)CCCOc1ccc(Cl)cc1Cl
active: [3] 27.1 µM | [4] 22.9 µM
inactive: [1] | [2] | [3] | [4] | [5] | [6] | [7] | [8] | [9] | [10] | [11] | [12] | [13] | [14] | [15] | [17] | [20] | [18]

O=[N+]([O-])c1c(Cl)c(Cl)c(Cl)c(Cl)c1Cl
active: [2] 50 µM | [4] 2.32 µM | [5] 10.7 µM | [11] 29 µM | [14] 50 µM | [16] 50 µM
inactive: [1] | [3] | [6] | [7] | [8] | [9] | [10] | [12] | [13] | [15] | [17] | [18]

N#CN
inactive: [1] | [2] | [3] | [4] | [5] | [6] | [7] | [8] | [9] | [10] | [11] | [12] | [13] | [14] | [15] | [16] | [17]
